# Yeast superoxide: caloric restriction mimetics inhibiting age-related superoxide in yeast; S. cerevisiae aged cells, superoxide DHE fluorescence; stronger effect = lower value; superoxide response (% of plate mean), % at 10 µM; actives 0.18% (n = 330,000);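 active = superoxide response under a set limit, about three screen SD below normal, cut at about 65% in these data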;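 note: yeast aged for seven days with compound at 30 °C before DHE staining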
# UBC13 polyUb: blocks human UBC13 polyubiquitin chain formation | inhibition, % at 20 µM | actives 0.47% (n = 330,000) | TR-FRET | P61088; in the data active = inhibition above about 45%, passing the limit was not always enough; inconclusive = no clear call, values can overlap the other calls
# Target sequence (P61088 whole entry, looked up): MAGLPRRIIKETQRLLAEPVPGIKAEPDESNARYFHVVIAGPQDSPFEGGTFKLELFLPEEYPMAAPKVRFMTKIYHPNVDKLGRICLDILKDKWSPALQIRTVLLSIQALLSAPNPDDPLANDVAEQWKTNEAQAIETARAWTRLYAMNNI
# NALP1 yeast inh: blocks the NALP1 inflammasome reconstituted in yeast; inhibition, % at 10 µM; actives 0.61% (n = 280,000); S. cerevisiae NALP1/ASC/caspase-1 growth, X-gal OD620, 72 h; in the data active = inhibition mostly above about 24%, no sharp cut-off; inactive = mostly below about 32%
# GRIN3A LBD mod: NR3A (human) ligand-binding domain modulation; NR3A LBD differential scanning fluorimetry, Tm shift; 0% = protein alone, 100% = glycine-bound protein; Tm shift relative to glycine control, % at 25 µM; actives 2.5% (n = 340,000);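 active = melting temperature shift of at least 10% of the positive control shift, at one fixed dose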
# dFosB act: activators of mouse delta FosB homodimer; P13346; purified delta FosB, TAMRA-CDK5 oligo fluorescence polarization; percent of positive-control signal above neutral wells; activation, % at 25 µM; actives 0.99% (n = 340,000); AID 493131;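 active = mean activation above about 17%, with every replicate also reaching it, limit read from the data, passing the limit was not always enough; inconclusive = only one of the two conditions met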
# Target sequence (P13346 whole entry, looked up): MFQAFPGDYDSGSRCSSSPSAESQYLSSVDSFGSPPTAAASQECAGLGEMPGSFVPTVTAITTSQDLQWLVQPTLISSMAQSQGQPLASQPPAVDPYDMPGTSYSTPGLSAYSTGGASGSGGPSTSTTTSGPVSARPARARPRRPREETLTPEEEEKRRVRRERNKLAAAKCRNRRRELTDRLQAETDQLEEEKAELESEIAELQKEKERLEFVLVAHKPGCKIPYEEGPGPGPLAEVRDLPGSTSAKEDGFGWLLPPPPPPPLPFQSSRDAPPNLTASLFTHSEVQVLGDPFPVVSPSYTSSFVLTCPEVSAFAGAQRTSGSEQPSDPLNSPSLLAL
# Numbers stand for hits; – = inactive; ? = inconclusive; · = no result shown. An excerpt weighted towards active compounds, which were near 4.3% of everything screened.
SMILES,Yeast superoxide,UBC13 polyUb,NALP1 yeast inh,GRIN3A LBD mod,dFosB act
COc1ccc(NS(=O)(=O)c2ccc(O)c(C(=O)OCC(=O)Nc3ccc4c(c3)OCCO4)c2)cc1,–,–,–,19,–
COc1cc(S(=O)(=O)N2CCN(Cc3ccccc3)CC2)ccc1Br,–,–,·,–,–
COc1cccc(NC(=O)CN(C)C(=O)CN2C(=O)NC3(CCCC3)C2=O)c1,–,–,·,14,–
C=CCc1ccccc1OCC(=O)OCCNC(=O)c1cccnc1,–,–,–,20,–
O=C(CSc1nc(-c2ccc(Cl)cc2)[nH]c(=O)n1)Nc1cccc(Cl)c1,–,–,·,12,–
Cn1nc(C(=O)OCC(=O)N2CCc3ccccc32)c2ccccc2c1=O,–,–,–,–,–
CC(=O)c1cccc(CN2CCCC(C(=O)Nc3cccc(-n4cccn4)c3)C2)c1 (stereo unspecified),–,–,–,10.0,–
OC(CN1CCN(c2ccccc2)CC1)Cn1c2ccccc2c2ccccc21 (stereo unspecified),–,–,–,–,–
CCC(=O)N(CCc1ccc(OC)c(OC)c1)Cc1cc2ccc(C)cc2n2nnnc12,–,–,–,–,–
Cn1c2ccccc2c2cc(/C=N/NC(=O)c3ccccc3F)ccc21,–,–,–,–,–
CC(=O)Oc1ccc(-c2ccc(C(=O)NCCc3ccc(S(N)(=O)=O)cc3)cc2)cc1,–,–,–,–,–
COc1ccc(-c2csc(NC(=S)NC(=O)c3cccs3)n2)cc1Br,–,–,–,38,·
O=C(Nc1ccccc1Cl)N1CCCN(c2nc(-c3ccccc3)ns2)CC1,–,–,–,–,–
COc1ccc(-n2c(SCC(=O)Nc3ccc(Cl)cc3)nc(O)c(Cc3ccccc3)c2=O)cc1,–,–,–,10,–
CCOc1ccccc1N1CCN(C(=S)Nc2ccc(S(=O)(=O)Nc3ncccn3)cc2)CC1,–,–,–,10,–
O=C(Nc1ccccn1)c1ccc(Br)s1,–,–,–,–,–
CCOC(=O)c1cc(S(=O)(=O)N2CCN(C(=O)OCC)CC2)cn1C,–,–,–,–,–
O=C(N/N=C/c1c[nH]c2ccccc12)c1ccccc1Cl,–,–,–,–,–
CCN(CC)CCn1c2c(c(SCC(=O)Nc3ccc4c(c3)OCCO4)nc1=O)CCCC2,–,–,·,–,–
Cc1cc(-c2ccc(C)c(S(=O)(=O)NCCC(C)N3CCCCCC3)c2)on1 (stereo unspecified),–,–,–,–,–
O=C(Nc1ccc2oc(=O)ccc2c1)c1ccc(-c2ccc(Cl)cc2)o1,–,–,–,27.1,–
COc1ccccc1CNC(=O)c1nn(C)c2c1CS(=O)(=O)c1ccccc1-2,–,–,–,17.7,–
C=CCN(C(=O)CCC(=O)Nc1cc(C)on1)C(C(=O)NC(C)(C)C)c1cccc(OC)c1OC (stereo unspecified),–,–,–,401,–
Cc1cccc(C(=O)Nc2ccccc2SCC(=O)Nc2ccc(C)c(Cl)c2)c1,–,–,–,15,–
CCOC(=O)c1c(NC(=O)Cn2nc(C(=O)O)c3ccccc3c2=O)sc2c1CCC(C)C2 (stereo unspecified),–,–,·,–,–
SMILES,Yeast superoxide,UBC13 polyUb,NALP1 yeast inh,GRIN3A LBD mod,dFosB act
CC(C)N=C1NN=C(c2cccs2)CS1,–,–,–,–,–
Oc1ccc(-c2nccc(-c3ccc(Cl)cc3)n2)cc1,–,–,–,56.7,–
Cc1cc(C)nc(NS(=O)(=O)c2ccc(NC(=O)c3cc(-c4ccccc4)nc4ccccc34)cc2)n1,–,–,–,19.0,–
COc1ccc(/C=C2/CCc3ccccc3C2=O)cc1OC,–,–,–,10,–
Cn1nc(C(=O)NCCCN2CCCCC2)c2c1-c1ccccc1SC2,–,–,–,–,–
CCCCCCCCN1N=N[C@H]2[C@H]1[C@@H]1C[C@H]2N(C(=O)OC(C)(C)C)O1,–,·,·,–,–
CC1CCCN(S(=O)(=O)c2ccc(NC(=O)Cn3nnc(-c4ccccc4F)n3)cc2)C1 (stereo unspecified),–,–,–,12,–
CCN(C[C@H]1N[C@@](Cc2ccccc2)(C(=O)OC)[C@H]2C(=O)N(Cc3ccccc3)C(=O)[C@@H]12)C(=O)Nc1ccc(Cl)cc1,–,–,·,17,–
Oc1ccc(Br)cc1-c1ccnn1-c1ccccc1,–,–,–,–,–
NC1=NC(=O)/C(=C/c2cccc(-c3ccc(S(N)(=O)=O)cc3)c2)S1,–,–,–,–,59.8
Cc1cnc(C(=O)N(CC(C)C)c2c(N)n(CC(C)C)c(=O)[nH]c2=O)cn1,·,–,·,–,–
CC(=O)Nc1nc(CC(C)C)cc2c1c(=O)oc1ccccc12,–,–,28,–,–
CSc1ccc(NC(=O)CSc2nc3[nH]c(=O)cc(O)c3s2)cc1,–,–,·,14,–
Cc1cc(/C=N/NC(=O)c2ccc(O)cc2)c(C)n1CC(C)C,–,–,–,–,–
Nn1c(Nc2ccccc2)nc2ccccc21,–,–,–,–,–
COc1ccc(OCC(=O)Nc2cccc(-c3nc4ccccc4[nH]3)c2)cc1,–,–,–,20,–
COc1ccc(C(=O)CC(=O)C(=O)Nc2cccc(C(C)=O)c2)cc1,–,–,–,–,–
C1CCCN(c2nc3nonc3nc2N2CCCCCC2)CC1,–,–,–,–,–
CCOC(=O)c1sc(-c2cccc(C(F)(F)F)c2)nc1O,–,–,–,–,–
Cc1cccc(Nc2nnc(SCC(=O)Nc3ncc(C(F)(F)F)cc3Cl)s2)c1C,–,–,–,–,–
COc1ccc(OC)c(NC(=O)c2cc(-c3cc(C)c(C)cc3O)n[nH]2)c1,–,–,–,40.5,–
CCOC(=O)N1CCN(c2ccc(O)cc2)CC1,–,–,–,–,–
O=C(NCCc1ccc2c(c1)OCCO2)c1ccccn1,–,–,–,–,–
O=C(Nc1nccs1)C1CC=CCC1C(=O)OCC(F)(F)C(F)F (stereo unspecified),–,–,·,–,–
C/C(=N\NC(=O)CCc1c[nH]c2ccccc12)c1ccc([N+](=O)[O-])cc1,–,–,–,22.1,–
SMILES,Yeast superoxide,UBC13 polyUb,NALP1 yeast inh,GRIN3A LBD mod,dFosB act
Cc1cc(OCCCCCn2ccnc2)cc(C)c1Cl,–,–,26,–,–
CCc1ccc2c(CN3CCOCC3)cc(=O)oc2c1,–,–,–,–,–
CCOC(Cn1c(SCc2cc(C(C)=O)ccc2OC)nc2ccccc2c1=O)OCC,–,–,–,13,–
COc1cc(/C=C(\C#N)c2nc3ccccc3n2C)cc(OC)c1O,–,–,–,–,–
CNc1oc(-c2ccc(OCc3ccccc3)cc2)nc1C#N,–,–,–,32.9,–
COc1ccc(/C=N/OCC(=O)N2CCCC2)c(OC)c1,–,–,–,–,–
O=C(Nc1ccccn1)c1ccc(S(=O)(=O)N2CCCCCC2)cc1,–,–,·,–,–
O=C(CSc1ccccc1)Nc1ccc2sccc2c1,–,–,–,17,–
O=C(N/N=C/c1cccs1)c1cc(-c2ccc3ccccc3c2)n[nH]1,–,–,·,13,–
COc1cccc(/C=N/n2c(SC)nnc2-c2ccccc2)c1O,–,–,–,–,–
CCCCn1c(N)c(N(CC)C(=O)C2=NN(c3ccccc3)C(=O)CC2)c(=O)[nH]c1=O,–,–,·,–,–
Cc1ccc2oc(=O)cc(/C=C/c3ccccc3)c2c1,–,–,–,18,–
O=C(Cc1ccc(NC(=O)C2CCN(C(=O)C3CCCCC3)CC2)cc1)Nc1ccc(C(=O)N2CCOCC2)cc1,·,·,·,–,–

# Source: PubChem
